In the test the test system is Vero E6 infected with SARS-CoV-2. In words: morphology score (similarity to uninfected cells); higher = more like uninfected cells. To be noted: 24 h.
`CC(O)CN1CCN(CC(=O)[O-])CCN(CC(=O)[O-])CCN(CC(=O)[O-])CC1.[Gd+3]` (stereo not given) [gadoteridol] (10 µM) displayed a morphology score of -0.0781.

In turn, `c1ccc2sc(SN3CCOCC3)nc2c1` [N-oxydiethylenebenzothiazole-2-sulfenamide] (10 µM) registered a morphology score of -0.00631.

`c1ccc(-c2n[nH]cc2-c2ccnc3ccccc23)nc1` (10 µM): the morphology score is -0.0555.

Turning to `COc1cc2c(NC3CCN(CC4CCCCC4)CC3)nc(N3CCCN(C(C)C)CC3)nc2cc1OCCCN1CCCCC1` (0.833333 µM), the morphology score worked out at 0.165.

In turn, `O=C(N[C@H]1CCN(C(=O)c2cc(C(F)(F)F)cc(C(F)(F)F)c2)[C@H](Cc2ccc(Cl)cc2)C1)c1ccnc2ccccc12` (10 µM) had a morphology score of 0.195.

`Cc1c(Cl)cccc1Nc1ccccc1C(=O)O` [tolfenamic-acid] (10 µM) had a morphology score of 0.00971.

`COc1cc2c(cc1OC)CN(CCc1ccc(NC(=O)c3cc(OC)c(OC)cc3NC(=O)c3cnc4ccccc4c3)cc1)CC2` [tariquidar] (10 µM): the morphology score was -0.0369.

The molecule `CNC(=O)c1cc(Oc2ccc(NC(=O)Nc3cc(C(C)(C)C)nn3-c3ccc4ncccc4c3)c(F)c2)ccn1` [rebastinib] (0.833333 µM) showed a morphology score of 0.567.

With `CC(N)C12CC3CC(CC(C3)C1)C2` (stereo not given) [rimantadine] (10 µM), the morphology score stood at 0.136.

In turn, `CC[C@H]1[C@@H](O)[C@@H]2[C@H](CC[C@]3(C)[C@@H]([C@H](C)CCC(=O)O)CC[C@@H]23)[C@@]2(C)CC[C@@H](O)C[C@@H]12` [obeticholic-acid] (10 µM) returned a morphology score of 0.174.

With `C=CC(=O)Nc1cccc(Oc2nc(Nc3ccc(N4CCN(C)CC4)cc3OC)ncc2Cl)c1` (0.833333 µM), the morphology score was -0.0953.

`COc1ccc(CCNCC(O)COc2cccc(C)c2)cc1OC` (stereo not given) [bevantolol] (10 µM) had a morphology score of -0.027.

`COc1cc2c(cc1C(F)(F)F)N(C(=O)Nc1cc(F)cc(-c3cccnc3)c1)CC2` (10 µM) showed a morphology score of -0.0154.

`N#CC(=C(/N)Sc1ccccc1N)/C(C#N)=C(/N)Sc1ccccc1N` (10 µM) had a morphology score of -0.197.

`CC(C)c1ccc(NC(=O)c2cccs2)c(-c2nc3ccccc3[nH]c2=O)c1` (10 µM) returned a morphology score of 0.23.

`C[C@@H]1NC(=O)[C@@H](N)CNC(=O)[C@H](C2CCNC(=N)N2)NC(=O)/C(=C/NC(N)=O)NC(=O)[C@H](CNC(=O)CC(N)CCCN)NC1=O.N=C1NCC[C@H]([C@@H]2NC(=O)/C(=C/NC(N)=O)NC(=O)[C@H](CNC(=O)C[C@@H](N)CCCN)NC(=O)[C@H](CO)NC(=O)[C@@H](N)CNC2=O)N1` [capreomycin] (10 µM) registered a morphology score of 0.148.

`CC1(C)[C@@H](OC(=O)CCC(=O)O)CC[C@]2(C)[C@H]3C(=O)C=C4[C@@H]5C[C@@](C)(C(=O)O)CC[C@]5(C)CC[C@@]4(C)[C@]3(C)CC[C@@H]12` (10 µM) came in with a morphology score of 0.0746.

For `COC(=O)c1cnn(-c2ccc(F)cc2F)c1/C=N/NC(=S)NC(C)(C)C` (10 µM), the morphology score turned out to be 0.433.

As to `COc1ccc(Nc2ncnc3ccc(OC)cc23)cc1` (10 µM), the morphology score is -0.228.

Consider `CC#C[C@@H](CC(=O)O)c1ccc(OCc2cccc(-c3ccc(C(F)(F)F)cc3)c2)cc1` (10 µM), for which the morphology score amounted to 0.0803.

Consider `CCCCN1[C@@H]2CC[C@H]1C[C@@H](OC(c1ccc(F)cc1)c1ccc(F)cc1)C2` (0.833333 µM), for which the morphology score was found to be 0.0455.

Molecule `CN(C)CCOc1ccc(-c2nc(-c3ccncc3)c(-c3ccc4c(c3)CC/C4=N\O)[nH]2)cc1` (10 µM) returned a morphology score of -0.0571.

As for `CCCCCCCCCCCCCCCC(=O)OC(C)C` [isopropyl-palmitate] (10 µM), the morphology score came out at 0.286.

Consider `CN1CCC(c2c[nH]c3ccc(O)cc23)CC1` (10 µM), for which the morphology score came to 0.214.

In turn, `Cc1[nH]cnc1CN1CCc2c(c3ccccc3n2C)C1=O` [alosetron] (10 µM) came in with a morphology score of -0.0421.

In the case of `CN1CCN(c2cc(-c3ccccc3)nc(N)n2)CC1` (10 µM), the morphology score came to 0.206.

Take `C[C@H](CCC(=O)O)[C@H]1CC[C@H]2[C@@H]3C[C@H](O)[C@@H]4C[C@H](O)CC[C@]4(C)[C@H]3CC[C@]12C` [Hyodeoxycholic acid (HDCA)] (10 µM): the morphology score stood at 0.109.

For the molecule `Clc1ccc(C(c2ccc(Cl)cc2)C(Cl)(Cl)Cl)cc1` (10 µM), the morphology score turned out to be 0.0848.

Turning to `Cc1ccccc1C(=O)c1ccc(Nc2ccc(Br)cc2N)cc1Cl` (10 µM), the morphology score is -0.138.

In turn, `COC(=O)N[C@H](C(=O)N1CCC[C@H]1c1ncc(-c2ccc(-c3ccc(-c4cnc([C@@H]5CCCN5C(=O)[C@@H](NC(=O)OC)C(C)C)[nH]4)cc3)cc2)[nH]1)C(C)C` [daclatasvir] (10 µM) yielded a morphology score of 0.0693.

Molecule `CCCOc1ccc(C(=O)OCCN(CC)CC)cc1N` [proxymetacaine] (10 µM) displayed a morphology score of -0.0115.

The molecule `Cc1ncc(NC(=O)c2ccc(CN3CCN(C)CC3)c(C(F)(F)F)c2)cc1Nc1nccc(-c2cccnc2)n1` [flumatinib] (10 µM) came in with a morphology score of 0.306.

Molecule `CS(=O)(=O)CCNCc1ccc(-c2ccc3ncnc(Nc4ccc(OCc5cccc(F)c5)c(Cl)c4)c3c2)o1` [lapatinib] (10 µM) showed a morphology score of -0.279.

For the molecule `c1cc(CN2CCCNCCNCCCNCC2)ccc1CN1CCCNCCNCCCNCC1` [plerixafor] (10 µM), the morphology score came out at 0.0853.

Take `CCCN(CCC)C(=O)C(CCC(=O)O)NC(=O)c1ccccc1` (stereo not given) [proglumide] (10 µM): the morphology score was determined as 0.0817.

As for `NS(=O)(=O)Nc1ncnc(OCCOc2ncc(Br)cn2)c1-c1ccc(Br)cc1` (10 µM), the morphology score was 0.0685.

With `CCCc1nc(C(C)(C)O)c(C(=O)OCc2oc(=O)oc2C)n1Cc1ccc(-c2ccccc2-c2nnn[nH]2)cc1` [olmesartan-medoxomil] (10 µM), the morphology score was -0.0296.

Turning to `Cc1nn(-c2ccccc2)c(C)c1/C=N/N1CCN(Cc2ccccc2)CC1` (10 µM), the morphology score was found to be 0.00911.

Regarding `Cc1ncc(C[n+]2csc(CCO)c2C)c(N)n1` [thiamine] (10 µM), the morphology score is 0.119.

For the molecule `CCN(CC)CCOC(=O)c1ccc(N)cc1` [procaine] (10 µM), the morphology score is -0.107.

For the origin of these results see the supplement of paper PMC13380429.
